# Data from PubChem BioAssay.
# Calls of active or inactive are those of the source.
# What was measured:
# Albumin (Bos taurus) = Albumin (Bos taurus) (UniProt P02769); experiment: compounds binding labelled BSA control protein – biochemical, small-molecule microarray, Alexa647 label, 635/667 nm fluorescence, artefact control for SMM control protein annotation, profiling panel (AID 1118); conditions: BSA-A647 binding, fluorescence 635 nm, higher = more signal;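 further: score merges 667 nm emission intensity and signal-to-noise per printed compound spot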
# Sequence of Albumin (Bos taurus) (P02769 whole entry, looked up): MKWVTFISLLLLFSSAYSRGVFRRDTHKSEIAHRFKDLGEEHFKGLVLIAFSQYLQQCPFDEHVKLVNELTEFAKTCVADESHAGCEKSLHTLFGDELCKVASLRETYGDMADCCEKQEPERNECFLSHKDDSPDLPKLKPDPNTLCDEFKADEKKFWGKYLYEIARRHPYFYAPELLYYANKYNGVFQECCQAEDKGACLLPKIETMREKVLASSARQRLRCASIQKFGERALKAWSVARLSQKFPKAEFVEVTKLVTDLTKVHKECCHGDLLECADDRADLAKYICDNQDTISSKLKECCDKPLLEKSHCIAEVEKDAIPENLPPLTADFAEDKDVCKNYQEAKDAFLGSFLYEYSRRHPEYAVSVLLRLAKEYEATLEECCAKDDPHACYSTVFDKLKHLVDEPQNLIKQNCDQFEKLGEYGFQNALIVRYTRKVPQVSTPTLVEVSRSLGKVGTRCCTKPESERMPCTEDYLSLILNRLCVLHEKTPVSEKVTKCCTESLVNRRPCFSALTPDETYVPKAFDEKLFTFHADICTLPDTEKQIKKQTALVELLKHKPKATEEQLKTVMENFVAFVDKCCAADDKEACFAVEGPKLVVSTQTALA
# [1] = probe aXIP binding to arrayed compounds – biochemical, NeuroSMM set, 635/667 nm fluorescence, primary screen (AID 1119); conditions: small-molecule microarray, higher = more signal, called active from +8 up or from −8 down;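 further: probe is the protein aXip251-270 applied at 1 µg/mL to compound-printed slides; binding of probe to printed compounds measured as 667 nm fluorescence plus signal to noise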
# [2] = probe aNOTCH3 binding on compound microarray – biochemical, small-molecule microarray, 635/667 nm fluorescence, primary screen (AID 1120); conditions: higher = more signal;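 further: probe is a biotin-tagged antibody raised against NOTCH3 rather than NOTCH3 protein; score merges spot fluorescence near 667 nm with spot signal to noise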
# [3] = probe aNOTCH2 binding on compound microarray – biochemical, small-molecule microarray, 635/667 nm fluorescence, primary screen (AID 1121); conditions: higher = more signal;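 further: score merges feature fluorescence read at 667 nm with its signal to noise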
# [4] = target: Carbonic anhydrase 2 (Homo sapiens) (UniProt P00918); experiment: compounds binding carbonic anhydrase 2 – biochemical, small-molecule microarray, Alexa647-labelled CAII, profiling panel (AID 1122); conditions: CAII-A647 binding fluorescence, higher = more signal
# [5] = COS7 lysate on small-molecule microarray, probe aHis, 635 nm (AID 1123); conditions: COS7 cell lysate, fluorescence, higher = more signal;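 further: z-score combines 667nm fluorescence intensity with signal-to-noise per printed compound spot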
# [6] = probe aLAP1 signal on lysate-treated microarray – cell lysate, small-molecule microarray, COS7 lysate, primary screen (AID 1124); conditions: probe aLAP1, fluorescence, higher = more signal;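 further: lysate comes from COS7 cells expressing LAP1 and is applied at 0.3 µg/mL; score merges spot fluorescence near 667 nm with signal-to-noise over triplicate slides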
# Sam68 (KHDRBS1) = experiment: compounds binding KHDRBS1 protein – biochemical, small-molecule microarray, 635 nm fluorescence, primary screen (AID 1125); conditions: higher = more signal;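 further: score merges 667 nm channel intensity with signal to noise over triplicate slides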
# [7] = tested on: Chordin-like protein 2 (CHRDL2); experiment: compounds binding chordin-like 2 – biochemical, small-molecule microarray, 635 nm fluorescence, primary screen (AID 1126); conditions: fluorescence 635 nm, higher = more signal;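 further: printed compound slides probed with Chrdl2 protein at 4 µg/mL for 1 h at 4 C; score merges 667 nm emission intensity with signal to noise over three replicate slides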
# [8] = target: Concanavalin-A (Canavalia ensiformis) (UniProt P02866); experiment: compounds binding concanavalin A lectin – biochemical, small-molecule microarray, Alexa647 label, 635 nm, artefact control for SMM control protein annotation, primary screen (AID 1127); conditions: ConA-A647 binding fluorescence, higher = more signal;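 further: z combines 667 nm emission intensity with signal-to-noise across three replicate slides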
# Sequence of Concanavalin-A (Canavalia ensiformis) (P02866 whole entry, looked up): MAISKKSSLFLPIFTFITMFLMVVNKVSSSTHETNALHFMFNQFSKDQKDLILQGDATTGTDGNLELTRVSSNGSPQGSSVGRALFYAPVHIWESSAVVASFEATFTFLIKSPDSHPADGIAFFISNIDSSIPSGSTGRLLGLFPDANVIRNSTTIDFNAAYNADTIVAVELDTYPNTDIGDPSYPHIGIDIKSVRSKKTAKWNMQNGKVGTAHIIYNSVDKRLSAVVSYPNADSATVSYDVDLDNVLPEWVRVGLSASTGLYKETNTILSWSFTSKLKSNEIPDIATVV
# [9] = compounds binding Alexa647 anti-His antibody – biochemical, small-molecule microarray, 635 nm fluorescence, artefact control for SMM control protein annotation, primary screen (AID 1128); conditions: higher = more signal;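 further: score merges feature fluorescence with signal-to-noise for each printed compound spot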
# [10] = tested on: Human papillomavirus type 1a E7 protein (residues 1-88); experiment: HPV1a E7 small-molecule binders, primary screen, biochemical, small-molecule microarray, residues 1-88, 635 nm (AID 1129); conditions: small-molecule microarray binding, fluorescence 635 nm; higher = more signal
# [11] = target: Focal adhesion kinase 1 (Homo sapiens) (UniProt Q05397); experiment: PTK2 protein binding on printed compound slides – biochemical, small-molecule microarray, 635/667 nm fluorescence, BSA, DTT, primary screen (AID 1130); conditions: 635 nm fluorescence, higher = more signal;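 further: composite of spot emission at 667 nm and signal to noise over triplicate slides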
# Sequence of Focal adhesion kinase 1 (Homo sapiens) (Q05397 whole entry, looked up): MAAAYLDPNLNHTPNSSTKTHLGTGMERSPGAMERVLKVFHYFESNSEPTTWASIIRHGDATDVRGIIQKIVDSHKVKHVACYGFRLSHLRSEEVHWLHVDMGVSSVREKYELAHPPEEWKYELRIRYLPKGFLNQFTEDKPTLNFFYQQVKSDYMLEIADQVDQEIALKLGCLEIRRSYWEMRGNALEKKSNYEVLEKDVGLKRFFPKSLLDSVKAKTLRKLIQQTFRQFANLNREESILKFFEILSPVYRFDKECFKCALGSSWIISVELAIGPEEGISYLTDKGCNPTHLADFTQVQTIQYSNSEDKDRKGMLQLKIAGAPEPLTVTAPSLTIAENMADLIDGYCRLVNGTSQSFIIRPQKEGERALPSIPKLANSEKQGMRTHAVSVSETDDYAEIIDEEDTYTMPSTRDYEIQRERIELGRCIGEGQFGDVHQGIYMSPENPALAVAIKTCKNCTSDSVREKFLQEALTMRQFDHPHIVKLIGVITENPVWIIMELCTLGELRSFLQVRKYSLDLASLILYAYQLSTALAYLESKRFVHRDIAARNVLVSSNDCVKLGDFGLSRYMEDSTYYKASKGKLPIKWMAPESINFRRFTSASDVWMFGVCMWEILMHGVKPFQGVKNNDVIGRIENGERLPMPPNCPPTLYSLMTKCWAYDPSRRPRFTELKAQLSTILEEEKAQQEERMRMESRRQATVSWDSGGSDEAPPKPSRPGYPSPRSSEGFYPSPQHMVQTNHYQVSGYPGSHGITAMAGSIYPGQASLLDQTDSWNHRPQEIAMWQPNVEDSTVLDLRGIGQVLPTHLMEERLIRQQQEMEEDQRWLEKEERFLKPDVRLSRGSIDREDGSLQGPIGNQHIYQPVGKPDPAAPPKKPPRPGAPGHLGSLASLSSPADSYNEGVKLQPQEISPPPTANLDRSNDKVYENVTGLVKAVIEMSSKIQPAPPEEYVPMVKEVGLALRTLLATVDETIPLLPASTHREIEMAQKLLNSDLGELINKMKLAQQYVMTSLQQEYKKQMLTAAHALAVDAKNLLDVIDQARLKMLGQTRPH
# [12] = tested on: Fibrinogen (Alexa647-labelled); experiment: Alexa647-fibrinogen binding to printed small molecules – biochemical, small-molecule microarray, 635/667 nm fluorescence, artefact control for SMM control-protein annotation, profiling panel (AID 1131); conditions: fibrinogen-A647 binding fluorescence, higher = more signal;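 further: z-score merges 667 nm fluorescence with per-spot signal-to-noise over triplicate slides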
# [13] = target: Follistatin (Homo sapiens) (UniProt P19883); experiment: FST protein binding to printed compounds – biochemical, small-molecule microarray, 635/667 nm fluorescence, primary screen (AID 1132); conditions: 635 nm fluorescence, higher = more signal
# Sequence of Follistatin (Homo sapiens) (P19883 whole entry, looked up): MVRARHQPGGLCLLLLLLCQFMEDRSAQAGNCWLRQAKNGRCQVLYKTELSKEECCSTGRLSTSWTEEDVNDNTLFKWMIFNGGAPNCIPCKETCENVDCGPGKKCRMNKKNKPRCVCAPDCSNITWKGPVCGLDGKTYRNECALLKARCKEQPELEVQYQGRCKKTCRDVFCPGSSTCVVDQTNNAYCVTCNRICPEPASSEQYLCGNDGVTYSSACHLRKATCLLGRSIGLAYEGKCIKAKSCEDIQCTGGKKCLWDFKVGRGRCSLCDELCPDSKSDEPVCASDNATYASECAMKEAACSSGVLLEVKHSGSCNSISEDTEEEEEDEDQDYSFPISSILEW
# [14] = target: Fibroblast growth factor 2 (Homo sapiens) (UniProt P09038); experiment: basic fibroblast growth factor binding to printed compounds – biochemical, small-molecule microarray, 635/667 nm fluorescence, primary screen (AID 1133); conditions: FGF2, fluorescence 635/667, higher = more signal
# Sequence of Fibroblast growth factor 2 (Homo sapiens) (P09038 whole entry, looked up): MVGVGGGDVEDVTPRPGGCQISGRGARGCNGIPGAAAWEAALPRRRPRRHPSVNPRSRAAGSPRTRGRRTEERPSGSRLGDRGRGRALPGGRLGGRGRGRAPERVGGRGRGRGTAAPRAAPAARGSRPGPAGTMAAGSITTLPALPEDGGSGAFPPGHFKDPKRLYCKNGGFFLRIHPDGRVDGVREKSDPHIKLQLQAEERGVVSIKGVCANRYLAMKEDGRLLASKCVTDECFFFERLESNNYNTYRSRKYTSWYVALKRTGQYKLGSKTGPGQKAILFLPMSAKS
# [15] = JC-1 mitochondrial potential readout, lung cancer cells – cell-based, A549, JC-1 fluorescence, basal, 24 h, 100 nL, profiling panel (AID 1138); conditions: higher = more signal;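 further: A549 lung adenocarcinoma cells under basal conditions with no added stimulus; test concentration not given here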
# Lefty1 = Lefty1 protein binding to printed compounds – biochemical, small-molecule microarray, 635/667 nm fluorescence, primary screen (AID 1139); conditions: fluorescence 635/667, higher = more signal
# [16] = tested on: wheat germ agglutinin (Triticum aestivum), Alexa647-labelled; experiment: Alexa647-WGA lectin binding to printed small molecules – biochemical, small-molecule microarray, 635/667 nm fluorescence, artefact control for SMM control-protein annotation, profiling panel (AID 1140); conditions: WGA-A647 binding, 635 nm fluorescence, higher = more signal;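 further: score merges 667 nm feature emission with signal to noise over triplicate slides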
# [17] = target: Luciferin 4-monooxygenase (Photinus pyralis) (UniProt P08659); experiment: inhibition of purified Photinus pyralis luciferase – biochemical, luminescence, purified enzyme, 2006 set, primary screen (AID 1141); conditions: purified firefly luciferase, SteadyGlo luminescence, 30 min; higher = more signal, called active from +8 up or from −8 down;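 further: cell-free assay with purified firefly luciferase at 100 ng per well in PBS; test concentration not given here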
# Sequence of Luciferin 4-monooxygenase (Photinus pyralis) (P08659 whole entry, looked up): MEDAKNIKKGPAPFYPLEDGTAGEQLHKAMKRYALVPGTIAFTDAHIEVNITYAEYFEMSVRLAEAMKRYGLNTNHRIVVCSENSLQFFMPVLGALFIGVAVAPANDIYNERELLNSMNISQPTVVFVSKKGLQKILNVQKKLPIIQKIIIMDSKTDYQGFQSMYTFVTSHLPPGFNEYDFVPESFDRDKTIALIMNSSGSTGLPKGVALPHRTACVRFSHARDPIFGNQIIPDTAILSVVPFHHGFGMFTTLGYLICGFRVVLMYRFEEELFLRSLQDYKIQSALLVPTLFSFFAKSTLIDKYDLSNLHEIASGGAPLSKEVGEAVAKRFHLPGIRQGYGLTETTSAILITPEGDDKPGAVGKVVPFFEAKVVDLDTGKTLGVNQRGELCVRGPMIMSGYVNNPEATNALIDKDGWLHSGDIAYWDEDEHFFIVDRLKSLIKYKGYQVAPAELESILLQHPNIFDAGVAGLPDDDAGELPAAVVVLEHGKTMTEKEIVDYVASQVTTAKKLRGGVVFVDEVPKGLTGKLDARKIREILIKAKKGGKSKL
SMILES,composite z-score (Albumin (Bos taurus)),composite Z-score [1],composite z-score [2],composite z-score [3],composite z-score [4],composite z-score [5],composite z-score [6],composite z-score (Sam68 (KHDRBS1)),composite z-score [7],composite z-score [8],composite z-score [9],composite z-score [10],composite z-score [11],composite z-score [12],composite z-score [13],composite z-score [14],z-score [15],composite z-score (Lefty1),composite z-score [16],z-score [17]
CCOC(=O)C[C@H]1[C@H](OC(=O)c2cc3ccccc3oc2=O)[C@@H](NC(=O)C2CCCCC2)c2cc(OCCCO)ccc2N1C(=O)c1ccc2ccccc2n1,0.596,-0.0789 (inactive),-0.0311,-0.115,0.0744,0.801,-0.108,1.06,0.544,0.953,0.0957,0.791,2.65,0.443,1.13,0.324,0.539,0.522,0.755,0.777 (inactive)
NC(=O)NCC#Cc1ccc2c(c1)[C@]1(C(=O)N2)[C@H](c2ccccc2OCCO)N2[C@H](c3ccccc3)[C@H](c3ccccc3)OC(=O)[C@H]2[C@@H]1C(=O)N1CCN(c2ncccn2)CC1,0.0405,0.39 (inactive),0.0539,-0.0907,0.335,1.82,0.614,1.29,0.326,0.946,0.997,1.19,0.695,0.814,1.08,1.03,-0.77,0.347,0.438,-0.538 (inactive)
CCCC[C@H]1OB(O)C[C@H]2C1=C(COC)C[C@H]1C(=O)N(Cc3ccccc3)C(=O)[C@H]12,0.11,-0.328 (inactive),0.0727,-0.182,0.606,0.0082,0.102,0.252,-0.0765,0.106,-0.438,0.422,0.112,0.575,0.935,1.18,1.03,0.499,0.552,-1.22 (inactive)
O=C1OCC=C[C@H]2OC34C=CCN(Cc5ccccc5)C(=O)[C@H]3N(CCO)C(=O)[C@@H]4[C@@H]12 (stereo not given in full),0.661,0.383 (inactive),-0.248,-0.177,0.824,0.666,-0.0963,-0.72,-1.82,-0.403,-0.29,-0.766,-0.248,-1.04,-0.0764,-1.24,-0.0233,0.0323,-0.0943,-3.69 (inactive)
C#CCNC(/C=C/c1ccccc1)CO (stereo not given),-0.086,0.234 (inactive),-0.104,-0.115,-0.152,0.14,-0.0995,0.134,0.3,0.262,0.638,0.355,-0.0492,0.269,0.362,0.106,-1.07,0.394,-0.0687,0.835 (inactive)
COCCCNC(=O)[C@@]1(Sc2ccc(C)cc2)CC(=O)N(Cc2cc(C(F)(F)F)cc(C(F)(F)F)c2)[C@@H]1c1ccc(CO)cc1I,-0.306,0.297 (inactive),-0.227,-0.133,0.85,0.57,-0.874,-0.955,-1.19,-0.82,-0.21,-1.1,0.144,-1.86,-0.993,-0.511,0.915,-1.66,-1.1,-0.503 (inactive)
